Assay [1] has as its target T1, Mitogen-activated protein kinase 12 (Homo sapiens) (UniProt P53778).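 Note: values are averaged p38gamma kinase inhibition readings, compounds tested at 1 µM.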
T1 sequence (whole entry): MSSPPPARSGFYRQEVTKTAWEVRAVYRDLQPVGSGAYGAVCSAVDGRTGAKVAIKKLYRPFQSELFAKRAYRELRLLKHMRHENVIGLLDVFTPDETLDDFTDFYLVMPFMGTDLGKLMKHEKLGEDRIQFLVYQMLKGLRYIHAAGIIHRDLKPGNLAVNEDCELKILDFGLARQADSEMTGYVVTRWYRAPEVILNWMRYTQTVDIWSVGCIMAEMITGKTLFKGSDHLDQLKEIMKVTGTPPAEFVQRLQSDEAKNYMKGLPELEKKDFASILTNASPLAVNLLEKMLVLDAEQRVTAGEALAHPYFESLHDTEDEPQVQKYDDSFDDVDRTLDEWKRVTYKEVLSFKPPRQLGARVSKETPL
The conditions noted are these: at 1 µM.

The target in assay [2] is SRSF protein kinase 1 (Homo sapiens) (UniProt Q96SB4). The conditions noted are these: at 0.1 µM.
Assay [3] has the same target. The conditions noted are these: at 1 µM.
For assay [4], the target named is Phosphatidylinositol 4,5-bisphosphate 3-kinase catalytic subunit alpha isoform (Homo sapiens) (UniProt P42336). The note with it: at 0.1 µM.
The target is the same in assay [5]. The note with it: at 1 µM.
The target in assay [6] is T2, Phosphatidylinositol 4,5-bisphosphate 3-kinase catalytic subunit delta isoform (Homo sapiens) (UniProt O00329).
T2 sequence (whole entry): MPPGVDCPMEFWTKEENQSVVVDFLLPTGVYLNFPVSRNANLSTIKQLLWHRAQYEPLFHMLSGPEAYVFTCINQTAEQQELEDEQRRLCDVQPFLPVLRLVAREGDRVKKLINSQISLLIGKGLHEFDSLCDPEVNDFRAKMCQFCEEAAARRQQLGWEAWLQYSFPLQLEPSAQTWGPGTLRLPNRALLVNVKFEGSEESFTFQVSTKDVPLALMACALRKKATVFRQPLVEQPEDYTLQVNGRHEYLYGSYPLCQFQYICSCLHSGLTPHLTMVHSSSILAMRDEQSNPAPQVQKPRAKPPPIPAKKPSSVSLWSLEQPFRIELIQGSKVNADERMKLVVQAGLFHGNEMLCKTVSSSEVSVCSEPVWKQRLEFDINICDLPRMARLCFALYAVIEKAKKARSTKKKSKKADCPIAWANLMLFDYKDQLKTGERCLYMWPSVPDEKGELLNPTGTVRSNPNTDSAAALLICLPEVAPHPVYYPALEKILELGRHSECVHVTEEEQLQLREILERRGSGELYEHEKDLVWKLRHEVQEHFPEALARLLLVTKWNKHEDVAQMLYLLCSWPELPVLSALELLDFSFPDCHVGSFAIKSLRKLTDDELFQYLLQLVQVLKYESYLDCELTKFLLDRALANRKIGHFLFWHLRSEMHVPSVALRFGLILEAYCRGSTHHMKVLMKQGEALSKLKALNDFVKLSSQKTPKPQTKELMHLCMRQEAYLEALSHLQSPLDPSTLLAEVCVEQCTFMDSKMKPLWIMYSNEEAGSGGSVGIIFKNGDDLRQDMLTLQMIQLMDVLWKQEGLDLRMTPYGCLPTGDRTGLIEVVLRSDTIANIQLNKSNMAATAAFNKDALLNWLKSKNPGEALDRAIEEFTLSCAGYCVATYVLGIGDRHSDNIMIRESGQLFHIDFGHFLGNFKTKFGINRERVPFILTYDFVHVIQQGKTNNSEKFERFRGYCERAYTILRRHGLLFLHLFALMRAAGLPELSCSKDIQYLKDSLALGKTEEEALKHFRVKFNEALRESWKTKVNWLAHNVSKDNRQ
The conditions noted are these: at 0.1 µM.

For assay [7], the target named is T2, Phosphatidylinositol 4,5-bisphosphate 3-kinase catalytic subunit delta isoform (Homo sapiens). The conditions noted are these: at 1 µM.
The target in assay [8] is Phosphatidylinositol 4-kinase beta (Homo sapiens) (UniProt Q9UBF8). The note with it: at 0.1 µM.
Assay [9] has the same target. The conditions noted are these: at 1 µM.
For assay [10], the target named is Sphingosine kinase 1 (Homo sapiens) (UniProt Q9NYA1). The note with it: at 0.1 µM.
Assay [11] shares this target. The note with it: at 1 µM.
For assay [12], the target named is T3, Sphingosine kinase 2 (Homo sapiens) (UniProt Q9NRA0).
T3 sequence (whole entry): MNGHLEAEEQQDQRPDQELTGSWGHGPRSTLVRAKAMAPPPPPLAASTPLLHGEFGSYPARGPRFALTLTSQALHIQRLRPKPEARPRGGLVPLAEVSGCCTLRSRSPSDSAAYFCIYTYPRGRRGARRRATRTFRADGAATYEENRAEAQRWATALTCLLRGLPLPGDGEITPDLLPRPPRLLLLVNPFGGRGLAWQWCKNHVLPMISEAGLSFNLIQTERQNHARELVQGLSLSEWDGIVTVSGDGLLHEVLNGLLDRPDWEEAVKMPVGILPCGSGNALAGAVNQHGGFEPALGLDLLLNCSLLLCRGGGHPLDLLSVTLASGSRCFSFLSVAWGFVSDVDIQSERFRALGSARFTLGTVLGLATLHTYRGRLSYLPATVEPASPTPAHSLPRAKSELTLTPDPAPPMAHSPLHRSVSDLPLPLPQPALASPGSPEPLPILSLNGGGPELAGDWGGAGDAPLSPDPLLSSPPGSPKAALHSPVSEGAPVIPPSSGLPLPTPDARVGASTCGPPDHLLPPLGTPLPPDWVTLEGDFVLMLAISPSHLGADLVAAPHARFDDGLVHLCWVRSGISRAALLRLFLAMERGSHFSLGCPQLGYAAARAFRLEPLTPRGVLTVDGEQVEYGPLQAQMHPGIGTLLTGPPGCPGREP
The note with it: at 0.1 µM.

For assay [13], the target named is T3, Sphingosine kinase 2 (Homo sapiens). The conditions noted are these: at 1 µM.
Assay [14] has as its target Casein kinase II subunit alpha (Homo sapiens) (UniProt P68400). The conditions noted are these: at 0.1 µM.
For assay [15] the target is unchanged. The note with it: at 1 µM.
Assay [16] has as its target T4, Inhibitor of nuclear factor kappa-B kinase subunit alpha (Homo sapiens) (UniProt O15111).
T4 sequence (whole entry): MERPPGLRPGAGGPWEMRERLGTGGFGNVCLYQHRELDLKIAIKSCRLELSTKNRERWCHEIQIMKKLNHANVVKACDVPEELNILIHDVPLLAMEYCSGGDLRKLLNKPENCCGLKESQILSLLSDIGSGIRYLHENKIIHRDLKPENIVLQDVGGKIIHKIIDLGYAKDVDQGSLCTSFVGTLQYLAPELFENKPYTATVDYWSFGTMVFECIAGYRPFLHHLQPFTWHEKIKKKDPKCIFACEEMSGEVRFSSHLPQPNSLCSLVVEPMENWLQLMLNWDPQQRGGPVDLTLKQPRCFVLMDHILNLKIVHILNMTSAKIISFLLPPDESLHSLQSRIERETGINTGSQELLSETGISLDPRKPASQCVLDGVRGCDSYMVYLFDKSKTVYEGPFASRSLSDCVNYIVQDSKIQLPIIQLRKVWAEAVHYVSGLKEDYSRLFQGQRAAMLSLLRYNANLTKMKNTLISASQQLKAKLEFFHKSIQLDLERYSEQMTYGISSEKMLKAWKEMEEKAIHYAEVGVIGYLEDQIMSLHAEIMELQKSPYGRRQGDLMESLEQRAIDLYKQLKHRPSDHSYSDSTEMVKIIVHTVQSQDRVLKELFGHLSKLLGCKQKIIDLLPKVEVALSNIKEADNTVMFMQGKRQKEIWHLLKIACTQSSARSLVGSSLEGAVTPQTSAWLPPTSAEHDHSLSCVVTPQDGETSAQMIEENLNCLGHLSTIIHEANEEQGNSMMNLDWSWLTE
The conditions noted are these: at 0.1 µM.

The target of assay [17] is T4, Inhibitor of nuclear factor kappa-B kinase subunit alpha (Homo sapiens). The note with it: at 1 µM.
In assay [18] the target is T5, Inhibitor of nuclear factor kappa-B kinase subunit beta (Homo sapiens) (UniProt O14920).
T5 sequence (whole entry): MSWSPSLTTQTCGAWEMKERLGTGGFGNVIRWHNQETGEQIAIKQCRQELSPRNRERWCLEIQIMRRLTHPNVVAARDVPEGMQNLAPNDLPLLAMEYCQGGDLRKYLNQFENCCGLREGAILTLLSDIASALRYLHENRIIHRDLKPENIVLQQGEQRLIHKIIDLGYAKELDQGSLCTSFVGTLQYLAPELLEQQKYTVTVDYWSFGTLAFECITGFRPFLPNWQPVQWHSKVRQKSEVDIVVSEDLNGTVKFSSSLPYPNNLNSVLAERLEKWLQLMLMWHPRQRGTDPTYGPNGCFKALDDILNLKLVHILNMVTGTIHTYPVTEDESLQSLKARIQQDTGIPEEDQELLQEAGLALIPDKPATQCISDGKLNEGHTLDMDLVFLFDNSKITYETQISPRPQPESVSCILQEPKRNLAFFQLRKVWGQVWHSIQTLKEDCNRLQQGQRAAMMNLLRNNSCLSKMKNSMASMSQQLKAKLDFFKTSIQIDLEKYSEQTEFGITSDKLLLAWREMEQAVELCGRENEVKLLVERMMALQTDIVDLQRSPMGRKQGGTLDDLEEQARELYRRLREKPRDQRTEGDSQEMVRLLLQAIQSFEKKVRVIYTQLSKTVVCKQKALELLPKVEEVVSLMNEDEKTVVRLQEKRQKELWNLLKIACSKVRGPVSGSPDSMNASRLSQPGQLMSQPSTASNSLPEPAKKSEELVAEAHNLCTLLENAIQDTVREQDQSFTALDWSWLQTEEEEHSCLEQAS
The conditions noted are these: at 0.1 µM.

In assay [19] the target is T5, Inhibitor of nuclear factor kappa-B kinase subunit beta (Homo sapiens). The conditions noted are these: at 1 µM.
Assay [20] deals with T6, Inhibitor of nuclear factor kappa-B kinase subunit epsilon (Homo sapiens) (UniProt Q14164).
T6 sequence (whole entry): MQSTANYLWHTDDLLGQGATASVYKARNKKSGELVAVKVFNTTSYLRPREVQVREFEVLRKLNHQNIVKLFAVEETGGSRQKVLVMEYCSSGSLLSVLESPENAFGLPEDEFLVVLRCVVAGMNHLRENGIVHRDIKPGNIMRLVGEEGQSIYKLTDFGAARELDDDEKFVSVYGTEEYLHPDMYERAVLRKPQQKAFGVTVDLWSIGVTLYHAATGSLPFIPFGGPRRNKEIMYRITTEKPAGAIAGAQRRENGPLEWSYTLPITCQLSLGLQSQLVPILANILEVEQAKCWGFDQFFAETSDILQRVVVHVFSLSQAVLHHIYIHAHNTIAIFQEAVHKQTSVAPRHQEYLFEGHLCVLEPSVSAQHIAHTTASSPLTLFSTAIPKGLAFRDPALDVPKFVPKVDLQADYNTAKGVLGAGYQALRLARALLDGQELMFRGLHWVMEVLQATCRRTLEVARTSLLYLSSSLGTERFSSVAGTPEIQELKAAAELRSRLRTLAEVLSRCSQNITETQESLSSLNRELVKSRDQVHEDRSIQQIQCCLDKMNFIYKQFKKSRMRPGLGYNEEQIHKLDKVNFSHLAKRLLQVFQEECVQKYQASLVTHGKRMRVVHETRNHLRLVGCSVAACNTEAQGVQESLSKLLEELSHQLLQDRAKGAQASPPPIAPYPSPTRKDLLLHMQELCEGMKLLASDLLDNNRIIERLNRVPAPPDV
The note with it: at 0.1 µM.

Sequence of SRSF protein kinase 1 (Homo sapiens) (Q96SB4 whole entry): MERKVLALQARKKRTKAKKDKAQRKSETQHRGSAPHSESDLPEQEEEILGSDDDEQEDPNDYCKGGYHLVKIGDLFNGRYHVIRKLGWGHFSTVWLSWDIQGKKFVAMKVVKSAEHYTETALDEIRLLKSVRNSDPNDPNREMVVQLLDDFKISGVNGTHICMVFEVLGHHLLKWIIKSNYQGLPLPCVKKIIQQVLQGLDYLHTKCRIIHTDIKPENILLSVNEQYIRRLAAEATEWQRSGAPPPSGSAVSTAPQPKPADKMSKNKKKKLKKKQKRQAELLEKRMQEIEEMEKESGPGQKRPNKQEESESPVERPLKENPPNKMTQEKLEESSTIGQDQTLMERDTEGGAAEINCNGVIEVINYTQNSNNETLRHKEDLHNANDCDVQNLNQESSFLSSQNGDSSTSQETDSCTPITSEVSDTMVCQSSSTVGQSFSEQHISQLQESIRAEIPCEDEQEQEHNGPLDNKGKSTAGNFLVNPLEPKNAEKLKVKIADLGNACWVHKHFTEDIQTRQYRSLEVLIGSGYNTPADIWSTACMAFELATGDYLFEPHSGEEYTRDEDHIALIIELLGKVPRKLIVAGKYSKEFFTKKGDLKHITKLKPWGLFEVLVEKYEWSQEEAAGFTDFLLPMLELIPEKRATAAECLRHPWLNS
Sequence of Phosphatidylinositol 4-kinase beta (Homo sapiens) (Q9UBF8 2-816 limits assumed): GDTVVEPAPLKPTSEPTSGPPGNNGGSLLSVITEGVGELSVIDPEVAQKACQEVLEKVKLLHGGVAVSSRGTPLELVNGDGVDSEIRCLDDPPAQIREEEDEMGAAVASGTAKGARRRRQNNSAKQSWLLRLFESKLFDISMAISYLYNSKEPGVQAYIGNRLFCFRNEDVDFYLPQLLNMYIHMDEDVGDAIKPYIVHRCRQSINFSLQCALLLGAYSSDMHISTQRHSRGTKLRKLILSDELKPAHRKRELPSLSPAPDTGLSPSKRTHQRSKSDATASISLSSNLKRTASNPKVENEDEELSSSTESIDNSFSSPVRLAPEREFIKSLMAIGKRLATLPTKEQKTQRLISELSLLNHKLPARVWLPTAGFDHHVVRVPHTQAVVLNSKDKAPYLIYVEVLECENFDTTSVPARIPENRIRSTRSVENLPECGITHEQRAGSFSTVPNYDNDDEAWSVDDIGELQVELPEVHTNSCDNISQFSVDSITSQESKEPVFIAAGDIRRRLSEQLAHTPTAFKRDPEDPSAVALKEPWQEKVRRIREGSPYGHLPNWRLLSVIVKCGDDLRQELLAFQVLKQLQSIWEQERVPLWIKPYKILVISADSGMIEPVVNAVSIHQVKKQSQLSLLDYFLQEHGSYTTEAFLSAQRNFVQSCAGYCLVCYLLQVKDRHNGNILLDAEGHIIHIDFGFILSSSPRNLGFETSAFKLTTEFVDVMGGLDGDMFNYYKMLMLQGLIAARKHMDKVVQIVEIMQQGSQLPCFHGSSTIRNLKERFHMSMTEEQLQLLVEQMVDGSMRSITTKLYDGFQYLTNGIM
Sequence of Phosphatidylinositol 4,5-bisphosphate 3-kinase catalytic subunit alpha isoform (Homo sapiens) (P42336 whole entry, canonical isoform): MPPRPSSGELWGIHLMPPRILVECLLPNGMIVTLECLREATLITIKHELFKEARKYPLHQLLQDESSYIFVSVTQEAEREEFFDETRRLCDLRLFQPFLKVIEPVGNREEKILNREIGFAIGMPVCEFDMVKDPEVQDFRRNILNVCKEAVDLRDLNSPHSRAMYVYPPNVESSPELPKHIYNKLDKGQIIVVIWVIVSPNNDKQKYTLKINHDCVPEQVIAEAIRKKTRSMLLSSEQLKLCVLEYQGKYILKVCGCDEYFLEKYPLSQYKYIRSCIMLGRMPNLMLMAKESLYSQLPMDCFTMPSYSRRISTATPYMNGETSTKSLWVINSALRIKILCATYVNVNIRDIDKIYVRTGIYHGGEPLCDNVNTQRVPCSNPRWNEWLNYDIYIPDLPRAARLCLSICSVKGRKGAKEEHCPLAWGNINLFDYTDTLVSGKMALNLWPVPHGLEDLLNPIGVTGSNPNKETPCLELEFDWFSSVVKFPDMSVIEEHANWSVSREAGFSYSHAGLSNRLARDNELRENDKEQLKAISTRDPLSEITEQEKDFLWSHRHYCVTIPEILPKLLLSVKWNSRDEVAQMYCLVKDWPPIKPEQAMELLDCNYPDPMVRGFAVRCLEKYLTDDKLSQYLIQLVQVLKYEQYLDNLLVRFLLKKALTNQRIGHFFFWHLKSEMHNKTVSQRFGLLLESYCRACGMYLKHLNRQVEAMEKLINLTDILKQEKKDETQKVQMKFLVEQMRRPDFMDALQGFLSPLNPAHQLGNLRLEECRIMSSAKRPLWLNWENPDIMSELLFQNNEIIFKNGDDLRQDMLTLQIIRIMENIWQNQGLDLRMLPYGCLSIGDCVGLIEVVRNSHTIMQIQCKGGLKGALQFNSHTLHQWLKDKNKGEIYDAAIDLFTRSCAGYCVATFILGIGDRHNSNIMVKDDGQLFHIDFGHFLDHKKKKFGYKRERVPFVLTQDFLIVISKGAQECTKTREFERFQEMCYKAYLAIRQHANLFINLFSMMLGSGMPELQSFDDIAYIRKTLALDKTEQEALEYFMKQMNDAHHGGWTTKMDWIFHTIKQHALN
Sequence of Casein kinase II subunit alpha (Homo sapiens) (P68400 whole entry, looked up): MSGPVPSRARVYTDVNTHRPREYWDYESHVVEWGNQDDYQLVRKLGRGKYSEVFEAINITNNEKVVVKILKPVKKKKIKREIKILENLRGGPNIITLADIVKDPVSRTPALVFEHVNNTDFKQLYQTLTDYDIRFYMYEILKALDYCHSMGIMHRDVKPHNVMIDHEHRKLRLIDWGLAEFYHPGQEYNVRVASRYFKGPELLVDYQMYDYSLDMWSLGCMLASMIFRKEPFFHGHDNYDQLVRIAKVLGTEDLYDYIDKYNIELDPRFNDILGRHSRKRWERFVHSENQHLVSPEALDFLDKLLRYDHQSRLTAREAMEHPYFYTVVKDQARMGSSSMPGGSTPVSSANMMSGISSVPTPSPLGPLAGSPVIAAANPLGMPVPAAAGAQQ
Sequence of Sphingosine kinase 1 (Homo sapiens) (Q9NYA1 whole entry): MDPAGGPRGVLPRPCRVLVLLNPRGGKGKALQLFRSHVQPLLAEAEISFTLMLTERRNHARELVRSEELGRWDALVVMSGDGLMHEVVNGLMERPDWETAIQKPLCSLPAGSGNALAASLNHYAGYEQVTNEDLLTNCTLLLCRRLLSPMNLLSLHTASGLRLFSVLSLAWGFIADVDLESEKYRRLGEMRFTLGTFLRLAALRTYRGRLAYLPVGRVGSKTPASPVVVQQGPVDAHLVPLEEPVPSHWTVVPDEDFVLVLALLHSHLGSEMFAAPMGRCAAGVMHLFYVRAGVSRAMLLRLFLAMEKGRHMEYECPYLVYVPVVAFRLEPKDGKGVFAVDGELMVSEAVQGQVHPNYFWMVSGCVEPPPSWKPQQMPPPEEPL

In general, inhibition refers to the drop in the measured response relative to a control, in per cent. For `NS(=O)(=O)c1ccc(Nc2cc(-c3ccc(O)c(F)c3)n[nH]2)cc1`, the inhibition in assay [1] was -2.2%; in assay [2] it was 1.32%; in assay [3] it was 1.27%; in assay [4] it was -2.99%; in [5] it was 2.09%; in assay [6], -0.68%. Moreover, the inhibition in [7] is 2.48%; in [8], 7.96%; in assay [9], 9.37%; in assay [10], 3.64%; in assay [11] it was -3.17%; in [12] it was 0%. Also, the inhibition in assay [13] is 0.11%; in assay [14], 5.31%; in assay [15], 29.6%; in [16] it was -1.61%; in assay [17], 3.48%; in [18], -0.76%. Besides, the inhibition in assay [19] is 0.06%; in [20], -4.53%.

Regarding `COc1cc(Nc2ncc3c(C)nc(-c4cccc(Oc5ccccc5)c4)n3n2)cc(OC)c1OC`, the inhibition is 0.85% in assay [1]; -2.01% in [2]; -3.6% in assay [3]; 0.78% in assay [4]; 1.96% in [5]; 0.25% in [6]. For the same compound, the inhibition in assay [7] is 2.99%; in assay [8], 2.58%; in assay [9], 2.46%; in assay [10] it was -1.6%; in assay [11] it was -0.76%; in assay [12] it was 0.82%. Also, the inhibition in [13] is 0%; in assay [14], 0.59%; in assay [15] it was 12.7%; in assay [16], 2.21%; in [17], -5.5%; in [18] it was 1.1%. The inhibition in [19] came to 0.16%; in assay [20], 2.97%.

The record behind these values is ChEMBL document CHEMBL1961873, “Compounds: GSK PKIS; Assays: Nanosyn kinase panel” (2012).
